“And” between values parts separate entries of the source, which are not always exact repeats. Identical values can stand only once. Values without a mark were called inactive. Inconclusive results are not listed. The source made the active and inactive calls. Calls follow the shape of the dose curve; as a rule, active = well fitted curve in the direction sought with a large enough effect; inconclusive = small, poorly fitted or top-dose-only effect, or another doubt; inactive = no such curve, though single readings can be large; an effect the other way counts as inactive or inconclusive.

Assay [1] can be described thus: Primary qHTS for inhibitors of nuclear receptor binding SET domain protein 2 (NSD2) in an RCH-ACV wild type WT cells (2C) (AID 1645877). Also: nearly all actives have a fitted effect of over 70% in size. Also: potency is read from the fitted curve at half-maximal effect. As to activity change, negative = cell killing: % is scaled to controls: 0 for no effect and ±100 for the full control effect.
Assay [2] addresses Glutathione peroxidase 1 (Homo sapiens) (UniProt P07203). The assay can be described thus: Primary qHTS Assay for Inhibitors of Recombinant Selenoprotein Glutathione Peroxidase 1 (GPX1) (AID 1845191). Also: nearly all actives have a fitted effect of over 65% in size. As to activity, negative = inhibition: % is scaled to controls: 0 for no effect and ±100 for the full control effect. Put shortly:
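GR-coupled readout: NADPH consumption tracked by fluorescence, ex 340/em 450 nm, at t=0 and after 15 min at RT. Final mix 10 nM GPX1, 1 mM GSH, 0.5 mM CHP, 0.5 mM NADPH, 100 nM GR, 0.01% BSA, following 30 min enzyme–compound preincubation.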
(In general: qHTS replaces the single test concentration by a dilution series.)

The target of assay [3] is Phospholipid hydroperoxide glutathione peroxidase GPX4 (Homo sapiens) (UniProt P36969). Put plainly: Primary qHTS Assay for Inhibitors of Recombinant Selenoprotein Glutathione Peroxidase 4 (GPX4) (AID 1845192). Also: nearly all actives have a fitted effect of over 65% in size. As to activity change, negative = inhibition: series mostly up to about 50 µM; % is scaled to controls: 0 for no effect and ±100 for the full control effect. A digest of the protocol: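 Steps: GPX4 plus compound, 30 min RT; add GR/GSH/NADPH master mix; start with cumene hydroperoxide; read 340/450 nm fluorescence at 0 and 15 min. Finals were 200 nM GPX4, 1 mM GSH, 0.5 mM CHP, 0.5 mM NADPH, 100 nM GR.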

Assay [4] addresses Luciferin 4-monooxygenase (Photinus pyralis) (UniProt P08659). The assay can be described thus: Primary firefly luciferase (FLuc) qHTS assay for identification of artifact compounds. (AID 1845220). Also: nearly all actives have a fitted effect of over 60% in size.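 As to activity change, negative = inhibition: series mostly up to about 54 µM; plate controls were DMSO vehicle for no effect and no enzyme for full effect.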 Put shortly: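 Titrated compounds were incubated 15 min at RT, protected from light, with luciferin and ATP at 10 uM; reaction started with 10 nM FLuc, luminescence imaged at 5 min, and concentration-response fitted by Hill equation.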

The nature of assay [5]: Primary fluorescence-based thiol-reactive (MSTI) qHTS assay for identification of artifact compounds. (AID 1845221). Also: nearly all actives have a fitted effect of over 65% in size. Also: potency is read from the fitted curve at half-maximal effect.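 As to activity change, negative = thiol reactive: series mostly up to about 54 µM; thiol-reactive compounds lower the probe fluorescence signal.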 Put shortly: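 MSTI probe at 4 uM final in 2% DMSO/PBS pH 7.4; compounds, 1 h at room temperature in dark. Fluorescence Ex/Em 525/598 nm, normalised to Acetyl-MSTI and MSTI, fitted to 4-parameter Hill.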
In assay [6] the test system is Nanoluciferase (engineered Oplophorus gracilirostris luciferase). Put plainly: Primary Nanoluciferase (NLuc) qHTS assay for identification of artifact compounds. (AID 1845222).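 Also: NLuc secreted into diluted conditioned medium of S16 cells; series mostly up to about 54 µM; 0% = DMSO and -100% = no enzyme.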 Put shortly: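 qHTS format, against NLuc in S16 cell-conditioned medium. Nano-Glo substrate 1:100 was added after 15 min at room temperature. Luminescence was taken after a further 5 min.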

Assay [7] in a line: Primary redox qHTS assay for identification of artifact compounds. (AID 1845223).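 Also: 0% = DMSO and 100% = reference compound.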 A digest of the protocol: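 Redox-cycling detection via DTT (250 uM final) oxidation coupled to Amplex Red (25 uM)/HRP (250 mU/mL) in HBSS. 15 min preincubation plus 30 min after DTT, room temperature. Ex/Em 525/598 nm; 4-parameter Hill fit against DMSO and 10 uM DA3003.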

Glutathione peroxidase 1 (Homo sapiens), sequence (P07203 whole entry, looked up): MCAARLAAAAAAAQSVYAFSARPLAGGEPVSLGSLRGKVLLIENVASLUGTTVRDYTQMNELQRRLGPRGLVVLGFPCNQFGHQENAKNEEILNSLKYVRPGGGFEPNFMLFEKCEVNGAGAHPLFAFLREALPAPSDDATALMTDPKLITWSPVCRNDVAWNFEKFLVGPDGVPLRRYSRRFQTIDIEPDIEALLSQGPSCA
Phospholipid hydroperoxide glutathione peroxidase GPX4 (Homo sapiens), sequence (P36969 whole entry, looked up): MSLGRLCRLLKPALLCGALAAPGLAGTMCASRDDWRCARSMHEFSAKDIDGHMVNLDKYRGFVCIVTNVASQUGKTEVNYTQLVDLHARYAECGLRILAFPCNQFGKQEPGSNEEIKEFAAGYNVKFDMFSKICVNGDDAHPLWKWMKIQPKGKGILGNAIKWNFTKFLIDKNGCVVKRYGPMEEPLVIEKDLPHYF

In the case of `C[C@@H]1O[C@@H](O[C@H]2[C@H](O[C@H]3CC[C@@]4(C)C(CC[C@]5(C)C4C=C[C@]46OC[C@@]7(CCC(C)(C)C[C@H]74)[C@@H](O)C[C@]65C)[C@]3(C)CO)O[C@H](CO)[C@@H](O)[C@@H]2O[C@@H]2O[C@H](CO)[C@@H](O[C@@H]3O[C@@H](C)[C@H](O)[C@@H](O)[C@H]3O)[C@H](O)[C@H]2O)[C@H](O)[C@H](O)[C@H]1O` (stereo not given in full), the Potency in assay [1] was 3.88 µM (active). In addition, the Potency entry in assay [2] and in assay [3] was “inactive” each time. In addition, the activity change, negative = inhibition in assay [4] was -4.04% [at 11.6 µM]. Besides, in assay [5], the activity change, negative = thiol reactive is 81.1% [at 11.5 µM]. Further, in assay [6], the activity, negative = inhibition is -2% [at 11.6 µM]. For the same compound, in assay [7], the redox activity (% of DA3003) is 9.95% [at 11.5 µM].
Turning to `COc1ncc(Nc2ncc([C@H](C)N3CCN(S(C)(=O)=O)CC3)cc2-c2nc(C)nc(N)n2)cc1F`, the Potency in assay [1] is 57.8 nM (active) and 8.3 nM (active). The Potency result in assay [2], in assay [3], in assay [4], in assay [5], in assay [6] and in assay [7] was “inactive” throughout.
Take `CC(=O)N[C@H]1[C@H](O[C@H]2CC[C@@]3(C)C(CC[C@]4(C)C3CC=C3[C@@H]5CC(C)(C)CC[C@]5(C(=O)OC5OCC(O)C(O)C5O)CC[C@]34C)C2(C)C)O[C@H](COC2OC(C)C(O)C(OC3OC(C)C(O)C(O)C3O)C2O)[C@@H](O)[C@@H]1O` (stereo not given in full): in assay [1], the activity change, negative = cell killing was 1.82% [at 9.23 µM]. Further, the Potency result in assay [2] and in assay [3] was “inactive” throughout. Besides, the outcome in assay [4] was “inactive [at 11.6 µM]”. In addition, the activity change, negative = thiol reactive in assay [5] was 127% [at 11.5 µM]. Further, in assay [6], the activity, negative = inhibition was 4.87% [at 11.6 µM]. For the same compound, the redox activity (% of DA3003) in assay [7] was 3.21% [at 11.5 µM].
Take `CC1CC[C@]2(C(=O)O)CC[C@]3(C(=O)O)C(=CCC4[C@@]5(C)CC[C@H](O[C@@H]6O[C@H](CO)[C@@H](O)[C@H](O)[C@H]6O)C(C)(C)C5CC[C@]43C)C2C1C` (stereo not given in full): the Potency entry in assay [1], in assay [2], in assay [3], in assay [4], in assay [5] and in assay [6] was “inactive” each time. Further, the Potency result in assay [7] is “inactive”.
On to `CC1=CC(=O)CC(C)(C)[C@H]1/C=C/C(CO)O[C@@H]1O[C@H](CO)[C@@H](O)[C@H](O)[C@H]1O` (stereo not given in full), for which the Potency result in assay [1], in assay [2], in assay [3], in assay [4], in assay [6] and in assay [7] was “inactive” throughout. Besides, the Potency in assay [5] was 11.7 µM (active).
Consider `CC(C)S(=O)(=O)NC[C@H](C)c1ccc(NC(=O)c2cc(F)cc(F)c2)cc1`, for which the Potency entry in assay [1], in assay [2], in assay [3], in assay [4], in assay [5] and in assay [6] was “inactive” each time. Moreover, in assay [7], the Potency result is “inactive”.
For `c1ccc(-c2ncc(CN3CCN(c4ncccn4)CC3)[nH]2)cc1`, the Potency result in assay [1], in assay [2], in assay [3], in assay [4], in assay [5] and in assay [6] was “inactive” in each case. For the same compound, the Potency result in assay [7] was “inactive”.
On to `CC1(C)CCCC2(C)C1C(O)C=C(CO)C2(O)CO` (stereo not given), for which the Potency entry in assay [1], in assay [2], in assay [3], in assay [4], in assay [5] and in assay [6] was “inactive” in each case. Moreover, the Potency result in assay [7] was “inactive”.
Turning to `CC1(C)CC[C@]2(C(=O)O)CC[C@]3(C)C(=CCC4[C@@]5(C)CC[C@H](O[C@@H]6O[C@H](CO)[C@@H](O)[C@H](O)[C@H]6O[C@@H]6O[C@H](CO)[C@@H](O)[C@H](O)[C@H]6O)[C@@](C)(CO)C5CC[C@]43C)[C@@H]2C1` (stereo not given in full), the Potency entry in assay [1], in assay [2], in assay [3], in assay [4], in assay [5] and in assay [6] was “inactive” in each case. Besides, the Potency entry in assay [7] was “inactive”.
Regarding `CC(C)=CCC/C(C)=C/CC/C(C)=C/COC1OC(COC2OCC(OC3OCC(O)C(O)C3O)C(O)C2O)C(O)C(OC2OC(C)C(OC3OC(C)C(OC4OCC(OC5OC(C)C(O)C(O)C5O)C(O)C4O)C(O)C3O)C(O)C2O)C1O` (stereo not given), the outcome is “inactive [at 9.23 µM]” in assay [1] and “inactive [at 11.6 µM]” in assay [4]. Also, the activity, negative = inhibition in assay [2] was 1.32% [at 9.52 µM]; in assay [6], -0.192% [at 11.6 µM]. Moreover, the activity change, negative = inhibition in assay [3] was 4.38% [at 9.73 µM]. Further, in assay [5], the activity change, negative = thiol reactive is 139% [at 11.5 µM]. Moreover, the redox activity (% of DA3003) in assay [7] is 11.7% [at 11.5 µM].
For `C[C@@H]1O[C@@H](O[C@@H]2[C@@H](O)[C@H](O[C@H]3CC[C@@]4(C)C(CC[C@]5(C)C4CC=C4[C@@H]6CC(C)(C)CC[C@]6(C(=O)O[C@@H]6O[C@H](CO)[C@@H](O)[C@H](O)[C@H]6O)CC[C@]45C)C3(C)C)O[C@H](C(=O)O)[C@H]2O)[C@H](O)[C@H](O)[C@H]1O` (stereo not given in full), the activity change, negative = cell killing in assay [1] is -14.9% [at 9.23 µM]. Moreover, the Potency entry in assay [2] and in assay [3] was “inactive” each time. Moreover, the activity change, negative = inhibition in assay [4] is 0.705% [at 11.6 µM]. In addition, the activity change, negative = thiol reactive in assay [5] was 312% [at 11.5 µM]. Moreover, in assay [6], the activity, negative = inhibition was 2.86% [at 11.6 µM]. Moreover, the redox activity (% of DA3003) in assay [7] was 12.9% [at 11.5 µM].
For the compound `C[C@@H]1O[C@@H](O[C@H]2[C@H](O[C@H]3[C@H](O)[C@@H](C(=O)O)O[C@@H](O[C@H]4CC[C@@]5(C)C(CC[C@]6(C)C5CC[C@]57OC[C@@]8(CCC(C)(C)CC85)[C@H](O)C[C@]76C)C4(C)C)[C@@H]3O[C@@H]3O[C@H](CO)[C@@H](O[C@@H]4OC[C@@H](O)[C@H](O)[C@H]4O)[C@H](O)[C@H]3O)O[C@H](CO)[C@H](O)[C@@H]2O)[C@H](O)[C@H](O)[C@H]1O` (stereo not given in full), the activity change, negative = cell killing in assay [1] was -1.94% [at 9.23 µM]. Moreover, the outcome in assay [2] was “inactive [at 9.52 µM]”; in assay [3] it was “inactive [at 9.73 µM]”. Besides, in assay [4], the activity change, negative = inhibition was 0.267% [at 11.6 µM]. Besides, in assay [5], the activity change, negative = thiol reactive is 330% [at 11.5 µM]. Also, the activity, negative = inhibition in assay [6] is 0% [at 11.6 µM]. Moreover, in assay [7], the redox activity (% of DA3003) is 15% [at 11.5 µM].
`CCOc1cc(C)c(Cl)cc1S(=O)(=O)n1cnc2ccccc21`: the Potency result in assay [1], in assay [2], in assay [3], in assay [4], in assay [5] and in assay [6] was “inactive” each time. Further, in assay [7], the Potency entry is “inactive”.
For `Cc1ccccc1-n1c([C@H](C)Nc2nc(N)nc3nc[nH]c23)nc2cccc(C)c2c1=O`, in assay [1], the Potency was 0.411 µM (active). Moreover, the Potency entry in assay [2], in assay [3], in assay [4], in assay [5], in assay [6] and in assay [7] was “inactive” throughout.
As for `CC1(CCOC2OC(CO)C(O)C(O)C2O)CCC23OC2(C1)C(O)CC1C(C)(C(=O)O)CCCC13C` (stereo not given), the Potency result in assay [1], in assay [2], in assay [3], in assay [4], in assay [5] and in assay [6] was “inactive” throughout. Moreover, in assay [7], the Potency result was “inactive”.

Values taken from PubChem BioAssay (NCATS).
